This is part of a sample that, as a whole, favours compounds with a hit. Of some 79,000 tested, about 15% had one in any assay. A number with no mark means an inactive call. Calls of active or inactive are those of the source. Rule as the data show it: active = growth inhibition above about 70%; inactive = the rest.
Assays:
[1] = NCI Yeast Anticancer Drug Screen. Data for the rad50 strain (AID 155);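 also: 0% = growth of vehicle-only cultures of the same strain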; settings: S. cerevisiae rad50 strain growth inhibition, hits give high values
In short: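 Relative growth inhibition (compound vs vehicle) was measured in yeast with a defined repair-gene alteration.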

[2] = NCI Yeast Anticancer Drug Screen. Data for the mec2-1 strain (AID 157); settings: S. cerevisiae mec2-1 strain, hits give high values
In short: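 Yeast mec2-1 mutant treated with compound. Readout: growth inhibition vs vehicle controls.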

[3] = NCI Yeast Anticancer Drug Screen. Data for the sgs1 mgt1 strain (AID 161);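 also: 0% = growth of cultures given vehicle only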; settings: S. cerevisiae sgs1 mgt1 strain, hits give high values
In short: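 Read-out: growth inhibition vs vehicle controls. Cells: mutant yeast strain deficient in DNA damage repair.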

[4] = NCI Yeast Anticancer Drug Screen. Data for the cln2 rad14 strain (AID 165);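 also: 0% = growth equal to vehicle treated cultures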; settings: S. cerevisiae cln2 rad14 strain, hits give high values
In short: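 cln2 rad14 yeast strain; compound exposure; growth inhibition read vs vehicle controls.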

[5] = NCI Yeast Anticancer Drug Screen. Data for the bub3 strain (AID 167); settings: S. cerevisiae bub3 mutant strain, hits give high values
In short: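 Screening used yeast with an engineered genetic alteration affecting cell cycle control. Compound-exposed cultures were compared with vehicle cultures, and reduced growth was taken as inhibition.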

[6] = NCI Yeast Anticancer Drug Screen. Data for the mlh1 rad18 strain (AID 175); settings: S. cerevisiae mlh1 rad18 strain growth inhibition, hits give high values
In short: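 Yeast w/ defined DNA-repair lesions; compound exposure; growth vs vehicle controls → % inhibition.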

[7] = at 5.0 µM (retest, dose inferred, filed as 0.5)
[8] = at 50.0 µM (retest, dose inferred, filed as 5.0)

| SMILES | growth inhibition [1, 7] | growth inhibition [1, 8] | growth inhibition ([1]; at 50.0 µM) | growth inhibition [2, 7] | growth inhibition [2, 8] | growth inhibition ([2]; at 50.0 µM) | growth inhibition [3, 7] | growth inhibition [3, 8] | growth inhibition ([3]; at 50.0 µM) | growth inhibition [4, 7] | growth inhibition [4, 8] | growth inhibition ([4]; at 50.0 µM) | growth inhibition [5, 7] | growth inhibition [5, 8] | growth inhibition ([5]; at 50.0 µM) | growth inhibition [6, 7] | growth inhibition [6, 8] | growth inhibition ([6]; at 50.0 µM) |
| --- | --- | --- | --- | --- | --- | --- | --- | --- | --- | --- | --- | --- | --- | --- | --- | --- | --- | --- |
| Cc1cccc[n+]1CC(=O)c1cccc(O)c1 | 1% | -2% | -11.1% | -2% | 4% | -3.5% | 0% | -2% | -7.45% | 4% | -4% | 36.6% | 1% | -3% | -13.6% | -2% | -4% | 7.25% |
| COc1cccc(/C=C2/Sc3scc(-c4ccccc4)[n+]3C2=O)c1O | 14% | 20% | 80.4% (active) | -9% | 21% | 55.6% | -5% | 23% | 82.3% (active) | -12% | 18% | 61.8% | -17% | 64% | 93.1% (active) | 12% | 66% | 94.1% (active) |
| O=[N+]([O-])c1ccc2nc(CCl)[nH]c2c1 | 46% | 80% (active) | 73.2% (active) | 37% | 74% (active) | 65.5% | 42% | 83% (active) | 75% (active) | 35% | 56% | 61% | 43% | 84% (active) | 74% (active) | 49% | 87% (active) | 73.3% (active) |
| Fc1ccc(OCCC(Cn2ccnc2)c2ccc(Cl)cc2Cl)cc1 (configuration not stated) | 82% (active) | 99% (active) | 98.7% (active) | 56% | 91% (active) | 99.8% (active) | 71% (active) | 96% (active) | 95.2% (active) | 61% | 92% (active) | 94.7% (active) | 83% (active) | 94% (active) | 99.2% (active) | 55% | 99% (active) | 95.1% (active) |
| COc1nc(NC2OC(CO)C(O)C(O)C2O)c(Cl)c(=O)[nH]1 (configuration not stated) | 1% | 1% | 47.5% | 4% | 12% | -0.6% | 12% | 4% | 24.1% | 7% | 11% | 20.6% | 4% | 14% | 15.3% | 4% | 5% | 1.65% |
| COC(=O)c1c(/C(=N/Nc2ccc([N+](=O)[O-])cc2)[N+](=O)[O-])ssc1=N | 14% | 37% | 21.1% | 0% | 44% | 24.9% | 13% | 60% | 27.6% | 6% | 23% | 27.9% | 6% | 40% | 24.9% | 15% | 54% | 70.9% (active) |
| CSC(=S)n1nc(-c2cccs2)c(N=Nc2ccccc2)c1C(F)(F)F | 5% | 97% (active) | 93% (active) | -1% | 98% (active) | 96.8% (active) | 8% | 97% (active) | 93% (active) | 6% | 97% (active) | 65.3% | 2% | 97% (active) | 78% (active) | 1% | 95% (active) | 94.4% (active) |
| Oc1c(Cl)cc(C(c2cc(Cl)c(O)c(Cl)c2)C(Cl)(Cl)Cl)cc1Cl | 94% (active) | 98% (active) | 98.8% (active) | 95% (active) | 99% (active) | 99.1% (active) | 81% (active) | 99% (active) | 99.3% (active) | 99% (active) | 98% (active) | 98.5% (active) | 96% (active) | 99% (active) | 98.8% (active) | 92% (active) | 98% (active) | 98.6% (active) |
| CCCCCCCCCCCC(=O)OCC(C)C | 5% | -19% | 0.95% | -7% | 20% | -13% | 0% | 4% | 7.55% | 20% | -11% | -3.95% | 0% | -18% | -2.1% | -16% | -8% | 15.5% |

From PubChem BioAssay (NCI)
